VHR inh color – VHR1 phosphatase inhibitors, primary screen, biochemical, colorimetric, HTS. inhibition, % at 20 µM. recombinant VHR phosphatase, colorimetric substrate read-out. Dual specificity protein phosphatase 3 (Homo sapiens), P51452. 50,000 tested, 0.7% active; in the data active = inhibition above about 60%
Target sequence (P51452 whole entry, looked up): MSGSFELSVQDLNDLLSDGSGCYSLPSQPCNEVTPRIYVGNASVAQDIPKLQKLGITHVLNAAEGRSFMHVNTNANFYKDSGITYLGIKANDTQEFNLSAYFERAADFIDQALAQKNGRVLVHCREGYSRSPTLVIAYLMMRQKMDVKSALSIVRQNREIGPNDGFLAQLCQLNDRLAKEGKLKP
Each line names hits and unclear results; the compound was inactive in the other large screens. Only a selection was taken, and hits are over-represented in it overall.

COC(=O)c1ccc(/C=C2\C(=O)NC(=S)N(c3ccc(Br)cc3C)C2=O)cc1	none
COC(=O)C1=C(C)NC(=O)NC1c1ccc(SC)cc1 (configuration not stated)	none
CC(C)c1ccc(CNC(=O)CSc2nc3ccccc3s2)cc1	none
Cc1c(N2C(=O)/C(=C/c3ccc(-c4ccccc4Cl)o3)SC2=S)c(=O)n(-c2ccccc2)n1C	none
COc1cccc(-n2c(C=C3C(=O)Nc4ccc(C)cc43)nc3ccccc3c2=O)c1	none
Cc1cccc(N2C(=O)NC(=O)/C(=C/c3ccc(Br)o3)C2=O)c1	none
O=C(Nc1ccccc1)c1ccc(-n2cnnn2)cc1	none
COc1ccc(C2=C/C(=C/c3ccc(-c4cccc([N+](=O)[O-])c4)o3)C(=O)O2)cc1	none
CCCOC(=O)c1ccc(NC(=O)c2cccc(OCc3ccccc3)c2)cc1	none
Clc1ccc(CSc2nnnn2-c2ccccc2)cc1	none
Cc1ccc(/C=C2\C(=O)NC(=S)N(c3ccc(Br)cc3C)C2=O)o1	VHR inh color 82.2
CCCCCC(=O)N1c2ccccc2NC2=C(C(=O)CC(c3ccc(OC)cc3)C2)C1c1ccco1 (configuration not stated)	none
COc1ccc(-c2nnc(SCc3ccccc3[N+](=O)[O-])n2-c2ccccc2)cc1	none
Cc1cc(/C=N/Nc2ccc([N+](=O)[O-])cn2)c(C)n1-c1ccc(F)cc1	VHR inh color 87
COC(=O)c1cc(NC(=O)C(C)Oc2ccccc2)cc(C(=O)OC)c1 (configuration not stated)	none
CCOc1cc(/C=N/n2cnnc2)ccc1OCc1cccc2ccccc12	VHR inh color 112
CCN1C(=O)/C(=C/c2cccn2C)C(=O)NC1=S	VHR inh color 66
Cc1ccc(N2C(=O)NC(=O)/C(=C\c3ccc(N4CCOCC4)o3)C2=O)cc1	none
Nc1sc2c(c1C(=O)Nc1cccc3ccccc13)CCC2	none
COc1cccc(/C=C2/C(=O)NC(=O)N(c3ccc(Br)cc3)C2=O)c1O	none
O=C(CCC(=O)N1CCN(Cc2ccccc2)CC1)N1CCOCC1	none
CCOC(=O)c1c(C)nn(Cc2ccccc2)c1N	none
O=C1C2C3C=CC(C2C(=O)N1Cc1ccccc1)C1C(=O)N(Cc2ccccc2)C(=O)C31 (configuration not stated)	none
CSc1ccc(CN2CCN(Cc3ccccc3C(F)(F)F)CC2)cc1	none
CCOC(=O)C1=NNC(C(=O)c2ccccc2)C1c1cccc(Br)c1 (configuration not stated)	none
COc1ccc(N2C(=O)/C(=C/c3ccc(-c4ccc(C(=O)O)cc4)o3)C(=O)NC2=S)cc1	none
O=C(Nc1cccc2ccccc12)C1C2C3CCC(C3)C12 (configuration not stated)	VHR inh color 79
COCCCNC(=O)CN(c1ccc(C)cc1)S(=O)(=O)c1ccc(SC)cc1	none
Cc1ccc(-c2cc(NC(=O)c3ccc(Cl)cc3)n[nH]2)cc1	none
O=C(COc1ccc(Br)cc1)Nc1ccc(N2CCCCC2)c(Cl)c1	none
Cc1ccc(C)n1-c1cc(C(=O)O)cc(C(=O)O)c1	none
O=C1CC(=O)N(c2cccc(Cl)c2)N1	VHR inh color 75
CC(C)NC(=O)C(=O)NCc1ccc2c(c1)OCO2	none
CC(=O)Nc1ccc(/C=C(/C#N)C(=O)NCc2ccco2)cc1	none
COc1ccccc1NC(=O)C1C2C3CCC(C3)C12 (configuration not stated)	none
Cc1ccc([N+](=O)[O-])cc1-c1ccc(/C=C2/C(=O)NC(=O)N(c3ccccc3)C2=O)o1	none
COc1ccc(/C=C2\C(=O)NC(=S)N(c3ccc(Br)cc3C)C2=O)cc1OC	none
O=C1N=c2ccccc2=C1c1sc(Nc2cccc(O)c2)nc1O	none
Cc1c(Cl)cccc1N=C1NC(=O)/C(=C/c2ccc3c(c2)OCO3)S1	none
CC(=O)c1cccc(NC(=O)CC2S/C(=N\N=C\c3ccccc3)NC2=O)c1 (configuration not stated)	none
CCN1C(=O)/C(=C/c2ccc(C)o2)C(=O)NC1=S	none
COc1ccc(Oc2ccc(Oc3ccc(OC)cc3)cc2)cc1	none
O=C1NC(=O)N(c2ccc(Cl)cc2)C(=O)/C1=C\c1ccc(-c2ccccc2[N+](=O)[O-])o1	none
COc1ccccc1-n1cnc2cc(NC(=O)c3ccc(C)cc3)ccc21	none
COc1ccc(N2C(=O)NC(=O)/C(=C\c3ccc(Br)s3)C2=O)cc1	none
Cc1ccc(C(=O)Nc2sc3c(c2C(=O)N2CCC(C)CC2)CCCC3)cc1	VHR inh color 87
Cc1ccc(S(=O)(=O)N2CCN(C(=O)COc3ccc(Cl)cc3)CC2)cc1	VHR inh color 87
COc1cccc(N/C(=N/S(=O)(=O)c2ccc(C)cc2)Nc2nc(C)cc(C)n2)c1	none
Cc1c(Cl)cccc1N=C1NC(=O)/C(=C/c2cccc(O)c2)S1	none
COc1ccc(/C(N)=N/OC(=O)c2ccccc2I)cc1OC	none
CC(=O)c1ccc(N2C(=O)C3C4C=CC(CC4)C3C2=O)cc1 (configuration not stated)	none
O=C(Oc1ccc(-n2cnnn2)cc1)N1CCOCC1	VHR inh color 113
O=C1NC(=S)N(c2cccc(Cl)c2)C(=O)/C1=C\c1ccc(N2CCCC2)cc1	none
O=[N+]([O-])c1cncc([N+](=O)[O-])c1Nc1ccc(Cl)cn1	none
Cc1ccccc1OCC(=O)Nc1nc(-c2ccc(Br)cc2)cs1	none
COc1cc(Br)c(/C=C2\C(=O)NC(=S)N(c3ccccc3)C2=O)cc1OC	none
CCCN(C=O)/N=C/c1ccc([N+](=O)[O-])cc1O	none
Cc1cc(OCC(=O)Nc2ccc(-c3nc4ncccc4o3)cc2)ccc1Cl	none
CCCC1=C(C(=O)OCC)C(c2ccc(OC)c(OC)c2)NC(=O)N1 (configuration not stated)	none
CC(C)N1C(C)CC(O)N1C(=O)CC#N (configuration not stated)	none
COc1ccc(-c2csc(-c3nc(-c4ccc(OC)c(OC)c4)cs3)n2)cc1OC	none
CCN(CC)S(=O)(=O)c1cccc(C(=O)Oc2ccc([N+](=O)[O-])cc2)c1	none
Cc1ccc(C=C2C(=O)NC(=S)N(c3ccccc3Cl)C2=O)o1	none
NC(=O)c1ccc(NC(=O)COc2ccc(Cl)cc2Br)cc1	none
O=C(Nc1ccc(O)cc1)c1ccc2c(c1)C(=O)N(c1ccc([N+](=O)[O-])cc1)C2=O	none
CC(C)c1ccc(N2C(=O)NC(=O)/C(=C/c3ccc([N+](=O)[O-])o3)C2=O)cc1	VHR inh color 85.0
CCOC(=O)C1=NNC(C(=O)c2ccc(Cl)cc2)C1c1ccc(OC)cc1 (configuration not stated)	VHR inh color 115
O=C(/C=C/c1ccco1)/C=C/c1ccc(-c2ccc(Cl)c(Cl)c2)o1	VHR inh color 89
O=C1NC(=S)N(c2cccc(Br)c2)C(=O)/C1=C/C=C/c1ccccc1	VHR inh color 69
O=C(COc1ccccc1Cl)Nc1nc(-c2ccccc2)cs1	none
Cc1ccc(N2NC(=O)/C(=C/c3ccc(-c4ccc5c(c4)COC5=O)o3)C2=O)cc1C	VHR inh color 85
COc1ccc(/C=C2\SC(=O)N(CC(=O)Nc3ccc(C)cc3C)C2=O)cc1	none
CCOC(=O)c1ccc(N2C(=O)C=CC2=O)cc1	none
CC(=O)C1=C(O)CC(C)(C)CC1=Nc1ccc(N)cc1	none
CC(=O)Oc1cccc2c1C(=O)c1ccccc1C2=O	none
CC(C)C1=NN2C(=N)/C(=C/c3ccc(Sc4ccc(Cl)cc4)o3)C(=O)N=C2S1	VHR inh color 110
Clc1cc2c(cc1CSc1nc3ncccc3[nH]1)OCO2	none
O=C1NN(c2ccccc2)C(=O)/C1=C\C=C\c1ccccc1	none
O=C(N/N=C\c1c(Cl)cccc1Cl)c1cnccn1	none
COc1ccc(S(=O)(=O)/N=C2C=C/C(=N\S(=O)(=O)c3ccc(OC)cc3)C=C/2Cl)cc1	none
O=C(O)CN1C(=O)/C(=C/c2c(Cl)cccc2Cl)SC1=S	none
Cc1ccc(-c2csc(/C(C#N)=C/c3sccc3C)n2)cc1C	none
Cc1ccc(Cl)c(OCCNC(C)(C)C)c1	none

Source: PubChem
